The panel holds about 83,000 compounds, 20% with a hit somewhere; the sample as a whole holds those more often.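 Method: cells in 96-well plates; compound added at one concentration; 48 h incubation; percent growth measured; values under 10 scored active.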 Unmarked numbers belong to inactive results. Activity calls are given as the source filed them.
system: MDA-MB-468 breast; experiment: NCI-60 one-dose screen, 48 h (100 = growth as untreated, 0 = no growth, -100 = all killed); details: 10 µM unless noted

Row | SMILES | growth
1 | CCCCCCCCCc1cc[n+](CC(=O)c2ccc([N+](=O)[O-])cc2)cc1 | -18.6% (active)
2 | COc1ccc(CN(c2ccc(C)cc2)C2OC(=O)c3ccccc32)cc1OC (stereo not given) | 90.2%
3 | COc1ccc(C2C(C#N)=C(N)Oc3c2ccc2ccccc32)cc1 (stereo not given) | 14.5%
4 | O=C(Nc1cc(Cl)cc(Cl)c1)Nc1nc2ccc([N+](=O)[O-])cc2s1 | -24.1% (active)
5 | O=C1/C(=C/C2=Cc3ccccc3OC2)SC(=S)N1c1ccc(F)cc1 | 112%
6 | CCN(C(=O)CN1CCN(c2cc3c(cc2F)c(=O)c(C(=O)O)cn3CC)CC1)c1nc(-c2ccccc2)cs1 | -7.7% (active)
7 | O=C(CSc1nc2ccc([N+](=O)[O-])cc2[nH]1)Nc1ccc(Br)cc1 | 14.1%
8 | Cc1nn(-c2ccccc2)cc1/C=N/Nc1nc(Nc2ccccc2)nc(Nc2ccc(S(N)(=O)=O)cc2)n1 | -37.1% (active)
9 | CCOC(=O)c1cc(C(=O)c2cc(OC)c(OC)c(OC)c2)n2ccccc12 | -7.14% (active)
10 | C/C(=N\O)C1(O)CCCCC1 | -9.98% (active)
11 | CCCCCCCCCCCCNC(=O)[C@H]1CSC(c2ccsc2)N1 (stereo not given in full) | -74.1% (active)
12 | CCN(CC)CCN1C(=O)c2c(c3c4cc(Br)ccc4[nH]c3c3ccc4ccccc4c23)C1=O | -80.7% (active)
13 | FC(F)(F)c1ccccc1-c1cn2c(ccc3ccccc32)n1 | 105%
14 | CS(=O)c1nccc(-c2c(-c3ccc(F)c(OCc4ccccc4)c3)nc3sccn23)n1 (stereo not given) | -19.4% (active)
15 | CCCc1[nH]c(-c2cc(N)ccc2Cl)c2c1C(=O)CCCC2 | 93.7%
